Rows were chosen to be rich in hits. Some 3.4% of all compounds tested hit in one or more screens of this group.
HGIII-sPLA2 inh – Blocks human group III sPLA2 activity; Q9NZ20; QFRET BODIPY PC-A2 liposome hydrolysis, fluorescence; inhibition, % at 12.2 µM; 0.56% of 370,000 active; AID 743126;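 active means inhibition above mean plus 3 SD of compounds lying within the high and low control bounds, cut at about 19% in these data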
Target sequence (Q9NZ20 whole entry, looked up): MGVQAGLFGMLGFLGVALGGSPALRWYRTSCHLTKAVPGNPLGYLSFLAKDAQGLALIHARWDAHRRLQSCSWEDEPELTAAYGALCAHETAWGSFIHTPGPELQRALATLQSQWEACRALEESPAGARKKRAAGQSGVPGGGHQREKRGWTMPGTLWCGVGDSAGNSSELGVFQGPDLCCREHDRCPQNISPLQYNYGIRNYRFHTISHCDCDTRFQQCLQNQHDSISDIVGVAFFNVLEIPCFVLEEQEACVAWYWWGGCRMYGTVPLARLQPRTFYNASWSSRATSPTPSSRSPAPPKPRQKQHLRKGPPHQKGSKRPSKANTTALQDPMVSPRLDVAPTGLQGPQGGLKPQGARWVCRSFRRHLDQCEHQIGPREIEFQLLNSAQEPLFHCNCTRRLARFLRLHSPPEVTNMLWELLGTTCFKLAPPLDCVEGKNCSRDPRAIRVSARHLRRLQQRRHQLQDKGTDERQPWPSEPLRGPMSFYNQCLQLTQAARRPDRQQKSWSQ
ADAM10 inh – inhibitors of human ADAM10 | recombinant ADAM10, EDANS/DABCYL FRET peptide cleavage, 3 h | inhibition, % at 7 µM | 0.62% of 370,000 active | AID 720582;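 active means inhibition above a per-campaign cutoff equal to the mean of compounds falling between control-based bounds plus 3 SD, cut at about 20% in these data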
ADAM17 inh – ADAM17 inhibition, QFRET primary screen; P78536; recombinant ADAM17, EDANS/DABCYL FRET peptide cleavage; inhibition, % at 6.95 µM; 0.83% of 370,000 active; AID 720648;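 active means inhibition above the mean of compounds lying between control limits plus 3 SD, set per campaign, cut at about 8.5% in these data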
proKLK7 act – proKLK7 (human) activation, primary screen; P49862; purified proKLK7, EDANS-DABCYL substrate fluorescence; 100% is mature enzyme control, 0% vehicle; activation, % at 7 µM; 0.9% of 370,000 active;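 active means activation above the mean of all tested compounds plus 3 SD, computed per campaign excluding outliers beyond control limits, cut at about 13% in these data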
NRP1-CendR mod – alters CendR peptide binding to human NRP-1. 0.85% of 360,000 active. FAM-RPARPAR peptide binding to NRP-1, fluorescence polarization. inhibition, % at 25 µM. O14786;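 active means inhibition or corrected inhibition above about 18%, plus a signal ratio from 0.5 to 1.5, limit read from the data, passing the limit was not always enough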
sPLA2 confirm – human GIII-sPLA2 inhibition, confirmation | shares compounds with HGIII-sPLA2 inh | recombinant hGIII-sPLA2, BODIPY PC-A2 QFRET fluorescence | inhibition, % at 12.2 µM | 34% of 2,000 active;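 active means mean inhibition across triplicates above the hit cutoff set in the earlier primary screen, cut at about 19% in these data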
535nm interf – counter-screen for HGIII-sPLA2 inhibitors: 535nm fluorescence interference. shares compounds with HGIII-sPLA2 inh. BODIPY FL product fluorescence interference, QFRET. inhibition, % at 12.2 µM. 8.5% of 2,000 active;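 active means average inhibition above the solvent-only control mean plus 3 SD, cut at about 6% in these data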
BODIPY interf DR – counter-screen for HGIII-sPLA2 inhibitors: 535nm fluorescence interference, dose response; 240 tested, under 10 active; IC50, µM; shares compounds with HGIII-sPLA2 inh; BODIPY FL product fluorescence interference, cell-free;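 active means IC50 at or below 10 µM; inactive means IC50 above 10 µM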
Numbers stand for hits; – = inactive; · = no result shown.

SMILES | HGIII-sPLA2 inh | ADAM10 inh | ADAM17 inh | proKLK7 act | NRP1-CendR mod | sPLA2 confirm | 535nm interf | others
CC(C)CNS(=O)(=O)c1cc(C(=O)OCC(=O)c2ccc3c(c2)OCCO3)c(Cl)cc1Cl | – | – | – | – | – | · | ·
Cn1c(=O)c2nc3ccccc3nc2n(C)c1=O | – | – | – | – | – | · | ·
CC(C)C[C@@H]1COc2cc(Br)ccc2S(=O)(=O)N1Cc1cn(CC2CCCCC2)nn1 | – | – | – | – | · | · | ·
FC(F)(F)c1cccc(N2CCN(C3=Nc4ccccc4Sc4ccccc43)CC2)c1 | – | – | – | – | · | · | ·
Cc1ccc(-c2nnc(SCC(=O)NNC(=S)Nc3ccccc3)n2C2CCCCC2)cc1 | 28.4 | – | – | – | · | 33.3 | – | BODIPY interf DR=–
COC(=O)Nc1ccc(S(=O)(=O)N2CCC(C)CC2)cc1 | – | – | – | – | – | · | ·
COc1ccc(-n2c(COc3ccc(Cl)cc3)nnc2SCc2nc3ccccc3[nH]2)cc1 | – | – | – | – | · | · | ·
CC(C)c1nccn1S(=O)(=O)c1cccc([N+](=O)[O-])c1 | 19 | – | – | – | – | – | –
COc1ccc(NCC(=O)N/N=C/c2c(C)nn(Cc3ccccc3)c2Cl)cc1 | – | – | – | – | – | · | ·
COc1ccc(C(C(=O)N(C)C2CCCC2)N(Cc2ccc(F)cc2)C(=O)c2csc(-c3ccccc3)n2)cc1OC (centres undefined) | – | – | – | – | · | · | ·
CCOC(=O)[C@]12CCCCC/C=C\1N(CCc1ccc(Cl)cc1)C(=O)[C@H]2CC(=O)NCC1CCCCC1 | – | – | – | – | · | · | ·
CN(C(=O)c1cccc(NC(=O)Cc2ccc(NC(=O)C3CCCN(S(=O)(=O)c4cccc([N+](=O)[O-])c4)C3)cc2)c1)C1CCCC1 (centres undefined) | – | – | – | – | – | · | ·
CC(C)C(N)c1csc(Nc2nncc3ccccc23)n1 (centres undefined) | 20.0 | – | – | – | – | – | –
CCOC(=O)C(NC(=O)Nc1ccc(Cl)cn1)(Oc1ccc(F)cc1)C(F)(F)F (centres undefined) | 25.4 | – | – | – | – | – | –
Fc1ccc(F)c(Cn2ccc3ccc(-c4ccc5ccn(Cc6cc(F)ccc6F)c5c4)cc32)c1 | – | – | – | – | · | · | ·
CC(=NNC(=O)CSc1nnc(-c2ccccc2)n1-c1ccccc1)c1ccc2ccccc2c1 | – | – | – | – | · | · | ·
O=C(Nc1nc(-c2ccc(Br)cc2)cs1)c1cccnc1 | – | – | – | – | – | · | ·
COc1ccc(-c2noc(C3CCCN(C(=O)Nc4ccc(Cl)cc4)C3)n2)cc1 (centres undefined) | – | – | – | – | · | · | ·
COC(=O)c1cc(-c2ccc(C)c3ccccc23)c(=O)n2c1CCC2 | – | – | – | – | · | · | ·
CC(C)C1(C2CCCC2)NC(=O)NC1=O (centres undefined) | – | – | – | – | – | · | ·
Cc1cc(C(F)(F)F)n2[nH]c(=O)c(N=Nc3ccccc3)c2n1 | – | – | – | – | – | · | ·
O=C1C[C@@H](c2ccccc2)N=C2N(CC3CC3)C/C(=C/c3ccccc3)N12 | – | – | – | – | · | · | ·
CC(c1ccccc1)N(NC(=O)C(O)(c1ccccc1)c1ccccc1)C(=O)c1ccccc1 (centres undefined) | 22 | – | – | – | – | – | –
CC1(C)CC(CCN)(Cc2ccccc2Cl)CCO1 (centres undefined) | 20 | – | – | – | – | – | –
COc1ccc(Cn2ccc3ccc(-c4ccc5ccn(Cc6ccccc6F)c5c4)cc32)cc1 | 20 | – | – | – | · | – | –
SMILES | HGIII-sPLA2 inh | ADAM10 inh | ADAM17 inh | proKLK7 act | NRP1-CendR mod | sPLA2 confirm | 535nm interf | others
COc1ccc(C(=O)n2cc(C(=O)c3cc(C)ccc3O)cn2)cc1 | – | – | – | – | – | · | ·
CCCC1CCC2(CC1)CCC2OC(=S)Nc1ccccc1Cl (centres undefined) | – | – | – | · | · | · | ·
COc1ccc(-n2c(SCC(=O)Nc3ccc(Oc4ccccc4)cc3)nnc2-c2ccccc2)cc1 | – | – | – | – | · | · | ·
Cc1ccc(OC(=O)c2sc(Cl)nc2C)cc1C | 21 | – | – | – | – | – | –
CCCCC(=O)NC(c1ccc(Cl)cc1Cl)c1ccc2cccnc2c1O (centres undefined) | 21 | – | – | – | – | 30 | –
Cc1oc2cc3oc(=O)c(CCC(=O)N(C)CC(=O)O)c(C)c3cc2c1C | 23.0 | – | – | – | – | – | –
Cc1ccccc1N1CCN(C(=S)c2ccccc2)CC1 | 21 | – | – | – | – | – | –
Cc1ccccc1NC(=O)Nc1nc(C(N)c2ccccc2)cs1 (centres undefined) | 22 | – | – | – | – | – | –
CCCOc1ccccc1C1NC(=O)NC(C)=C1C(=O)OCCOC (centres undefined) | 21 | – | – | – | – | – | –
CC(C)(C)c1ccc(S(=O)(=O)N2CCC(C(=O)N3CCN(C4CCCCC4)CC3)CC2)cc1 | – | – | – | – | · | · | ·
C/C(=N\NC(=S)NCc1ccccc1)c1ccc2ccccc2c1 | 19 | – | – | – | – | – | –
COc1ccc(NC(=S)NCCCN2CCOCC2)cc1 | 22.5 | – | – | – | – | – | –
COc1cccc(O[C@H]2C=C[C@@H](c3ccccc3)O[C@@H]2CO)c1 | – | – | – | – | · | · | ·
CCc1ccc(Oc2c(Cl)cnn(-c3ccc(C)cc3)c2=O)cc1 | – | – | – | · | · | · | ·
CC(=O)C1=C(C)NC(SCC(N)=O)=C(C#N)C1c1sccc1C (centres undefined) | 22.6 | – | – | – | – | – | –
CCCn1c(=O)c2ccccc2n2c(SCCOc3ccc(C)cc3)nnc12 | 19 | – | – | – | – | – | –
CC(C)(C)[C@@H]1/C(=C/C2CC2)N2C(=O)C[C@@H](c3ccccc3)N=C2N1Cc1ccc2c(c1)OCO2 | – | – | – | · | · | · | ·
COc1ccc(O)c(C(=O)c2cnn(S(=O)(=O)c3ccc(C)cc3)c2)c1 | – | – | – | – | – | · | ·
COc1ccccc1N(C(C)=O)C1=C(Cl)C(=O)c2ccccc2C1=O | 21 | – | – | – | – | 38 | – | BODIPY interf DR=–
O=C(CCc1nnc(-c2ccccc2)o1)NC1CCCCC1 | 19.3 | – | – | – | – | – | –
Cc1ccc(NC(=S)NNC(=O)c2ccccc2O)c(C)c1 | 48.7 | – | – | – | – | 36.9 | – | BODIPY interf DR=–
Cc1nn(-c2ccccc2)c(NC(=O)C(C)C)c(-c2ccccc2)c1=O | – | – | – | – | – | · | ·
O=C1c2ccccc2C(=O)N1c1cccc2cccnc12 | 22.3 | – | – | – | – | – | –
Cc1nnc(SCC(=O)N2CCc3ccccc32)s1 | – | – | – | – | – | · | ·
CCn1c(/C=C/c2c(C)n(CC)c3ccccc23)nc2ccccc2c1=O | 24 | – | – | – | – | – | –

Screening results (PubChem BioAssay)
